VP16 counter: Gal4-VP16 reporter inhibition counter-screen | Potency, µM (series often up to 53.6 µM), without a hit: top-dose activity, negative = inhibition, hits mostly inhibitors | Drosophila S2 Gal4-VP16 UAS-luciferase, luminescence, 20 h | AID 2546 | 3.5% of 310,000 active;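 also: Gal4-VP16 expression switched on by copper sulfate through the metallothionein promoter; nearly all actives have a fitted effect of over 50% in size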
Sfp inh: Sfp phosphopantetheinyl transferase inhibition | Q9F4F7 | Biochemical Sfp PPTase activity, qHTS | Potency, µM, for inactives: largest response in the series, negative = inhibition, most hits filed as inhibitors | 3.5% of 310,000 active;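 also: the enzyme is Sfp with the accession as filed and its product quenches rhodamine fluorescence; 0% = enzyme reaction without inhibitor and -100% = no enzyme wells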
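After 15 min at room temperature with compound, 15 nM Sfp received 5 uM rhodamine-CoA plus 12.5 uM BHQ-2-ybbR (50 mM Hepes pH 7.6, 10 mM MgCl2). Rate came from the fluorescence difference over 30 min, ex 525/em 598 nm.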
RORgamma inh: inhibitors of mouse ROR gamma transcriptional activity. 5.4% of 310,000 active. Potency, µM (highest dose often 53.6 µM), without a hit: at the highest dose activity change, negative = inhibition, hits mostly inhibitors. AID 2551. Drosophila S2 Gal4-RORgamma UAS-luciferase reporter, 20 h; also: nearly all actives have a fitted effect of over 60% in size
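ROR gamma transcriptional activity was tracked as Gal4-UAS luciferase output in stably transfected Drosophila Schneider cells, with compound added 1 hr before 700 uM copper sulfate induction and a 20 hr ambient-temperature incubation.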
PLK1 PBD block: blocks phosphopeptide binding to human PLK1 polo-box domain; Plk1 PBD binding of FITC phosphopeptide, fluorescence polarization; Potency, µM, without a hit: max response, negative = inhibition, most hits filed as inhibitors; 2.8% of 360,000 active; AID 720504; also: series mostly up to about 57 µM; nearly all actives have a fitted effect of over 65% in size
ALDH1A1 block: inhibitors of human aldehyde dehydrogenase 1A1. Purified ALDH1A1, NADH fluorescence, propionaldehyde substrate. Potency, µM (highest dose often 75.3 µM), inactives show top-dose activity, negative = inhibition, most hits filed as inhibitors. 7.3% of 220,000 active. AID 1030; active = well fitted inhibition curve with a large enough effect, not every such curve was filed as active; inconclusive = small, poorly fitted or top-dose-only effect, or another doubt; inactive = no such curve, though single readings can be large or run the other way;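 also: plate controls were no enzyme wells and a reference inhibitor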
Target sequence (P00352 whole entry, looked up): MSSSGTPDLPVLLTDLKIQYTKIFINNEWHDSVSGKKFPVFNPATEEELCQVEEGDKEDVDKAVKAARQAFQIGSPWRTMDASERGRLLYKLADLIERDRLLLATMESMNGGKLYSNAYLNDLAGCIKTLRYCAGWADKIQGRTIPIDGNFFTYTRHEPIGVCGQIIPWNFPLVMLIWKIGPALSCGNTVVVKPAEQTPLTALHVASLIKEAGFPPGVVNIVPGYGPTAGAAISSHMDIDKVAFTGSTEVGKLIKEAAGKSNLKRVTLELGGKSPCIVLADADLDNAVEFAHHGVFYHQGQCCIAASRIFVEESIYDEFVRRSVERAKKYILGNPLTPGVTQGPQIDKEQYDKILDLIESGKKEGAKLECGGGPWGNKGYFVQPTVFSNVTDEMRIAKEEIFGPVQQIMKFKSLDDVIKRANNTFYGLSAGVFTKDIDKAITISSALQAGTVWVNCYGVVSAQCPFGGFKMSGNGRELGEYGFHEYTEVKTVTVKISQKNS
* = called active by the depositor; ? = inconclusive; · = no result shown; [ ] = dose if it differs, or a comment. Most compounds without a hit are left out; they make up all but 12% or so of the library. Unless noted, calls follow the shape of the dose curve; as a rule, active = well fitted curve in the direction sought with a large enough effect; inconclusive = small, poorly fitted or top-dose-only effect, or another doubt; inactive = no such curve, though single readings can be large; an effect the other way counts as inactive or inconclusive. Unless noted, % is scaled to controls: 0 for no effect and ±100 for the full control effect; potency is read from the fitted curve at half-maximal effect.

SMILES	VP16 counter	Sfp inh	RORgamma inh	PLK1 PBD block	ALDH1A1 block
NC(=O)C1CCN(c2oc(-c3cccs3)nc2S(=O)(=O)c2ccc(Br)cc2)CC1	·	·	·	-6.4%	·
CCOC(=O)N1CCN(C(=O)CSc2cc(C)nc3c(-c4ccccc4OC)c(C)nn23)CC1	12.6µM*	6.4%	20µM*	0.1%	-0.9%
COc1cccc2c1C(=O)c1c(O)c3c(c(O)c1C2=O)C[C@](O)(C(=O)CO)C[C@@H]3O[C@H]1C[C@H](N)[C@@H](O)[C@H](C)O1	0.3%	10.8%	-3.8%[10 µM]	·	·
COc1ccc(OC)c(NC(=S)N2CCN(C/C=C/c3ccccc3)CC2)c1	0.7%	-10.9%	2.82µM*	-5.2%	-2.2%
N#CC1=C2SCN(Cc3ccco3)CN2C(=O)CC1c1ccc(Cl)cc1 (stereo not drawn)	?	2.51µM*	?	26.7µM*	15.8µM*
O=C(CCC(=O)N1CCN(c2cccc(Cl)c2)CC1)N1CCN(c2ccccc2)CC1	-15.9%	11.8%	?	-9.7%	·
CCCCN(C=O)c1c(CC)nc2ccc(C(=O)NCCc3ccccn3)cn12	·	·	·	-2.6%	·
Cc1nc2ccc(NC3=NCCCCC3)cc2s1	3.7%	?	-16.1%	29.9µM*	?
O=C(Nc1cccc(C(F)(F)F)c1)c1csc([C@@H]2O[C@H](CO)[C@H](O)[C@H](O)[C@H]2O)n1	·	·	·	0.6%	·
COC(=O)c1ccc(/C=N/Nc2nc3ccccc3[nH]2)cc1	-8.0%	-3.4%	?	-6.9%	-1.3%
COc1cccc(NC(=S)N2CCN(c3ccccn3)CC2)c1	-5.0%	10.5%	?	26.7µM*	?
O=C(NCCO)c1ccc(CSc2nc3ccccc3[nH]2)cc1	-14.0%	8.2%	?	-1.8%	0.8%
CCOc1ccc(NS(=O)(=O)c2cccc(C(=O)N3CCN(C/C=C/c4ccccc4)CC3)c2)cc1	·	·	·	-2.2%	·
O=C(NC(=S)Nc1ccccc1Br)c1ccco1	?	16.0%	?	-17.4%	·
COc1ccc(C(CC(=O)c2ccc(O)cc2)S(=O)(=O)c2ccc(C)cc2)cc1 (stereo not drawn)	10µM*	1.9%	1.78µM*	-9.7%	?
O=C(NNC1=C(C(=O)C(F)(F)F)CCC1)c1cccc(O)c1	3.55µM*	24.7%	5.01µM*	-2.1%	5.1%
O=C(Nc1cccc([N+](=O)[O-])c1)c1ccc2ccccc2c1O	2.82µM*	7.1%	-30.7%	-24.5%	15.0%
COc1ccc(-c2nnc(NC(=O)c3ccc(S(=O)(=O)N4CCCc5ccccc54)cc3)o2)cc1	0.501µM*	12.2%	0.282µM*	31.6µM*	1.6%
C(=C\c1ccccc1)/CN1CCN(C(c2ccccc2)c2nnnn2Cc2ccccc2)CC1 (stereo not drawn)	·	·	·	0.6%	·
O=C(c1ccccc1)c1nc[nH]c1C(=O)Nc1ccccc1	1.58µM*	13.3%	0.708µM*	1.0%	4.5%
CCc1ccc(C2C(C#N)=C(N)SC(N)=C2C#N)cc1	-7.1%	?	0.1%	-17.2%	11.2µM*
O=C1C(=Cc2ccco2)CCCC1=Cc1ccco1	·	·	·	-17.7%	·
Cc1cc(-c2ccccc2)nc(N/N=C/c2ccco2)n1	?	3.4%	8.91µM*	-8.9%	-6.3%
C#CCOCCOCCOCCNc1nc(N2CCN(C(=O)[C@H]([C@@H](C)CC)n3cc([C@@H](N)Cc4ccc(O)cc4)nn3)CC2)nc(N2CCN(C(=O)[C@H](Cc3cc4ccccc4[nH]3)n3cc([C@@H](N)C(C)CC)nn3)CC2)n1 (stereo partly drawn)	-3.9%	-15.4%	5.3%	·	7.6%
COc1cccc(/C=N/NC(=O)C(C)n2nnc3ccccc32)c1 (stereo not drawn)	-2.9%	-1.0%	-15.4%	18.9µM*	8.3%
SMILES	VP16 counter	Sfp inh	RORgamma inh	PLK1 PBD block	ALDH1A1 block
CCOc1ccc(C(c2nnnn2C(C)(C)C)N2CCN(C(=O)c3ccco3)CC2)cc1 (stereo not drawn)	7.8%	-3.6%	-0.9%	-13.4%	·
COc1ccc(C(=O)N2CCC3(CCN(Cc4ccccc4)CC3)CC2)cc1	-3.2%	20.1%	-19.7%	·	-3.8%
COc1ccc(C(=O)N/N=C(\c2ccccc2)c2ccccn2)cc1	0.501µM*	-13.1%	0.708µM*	-15.3%	?
CCNCc1nc2cc(OC)c(OC)cc2c(=O)[nH]1	3.5%	?	-12.1%	-8.0%	12.6%
Cc1ccc(C)c(S(=O)(=O)Nc2ccc(O)c3ccccc23)c1	?	70.8µM*	?	23.8µM*	·
O=C(NNc1cc(N2CCCC2)nc(N2CCCC2)n1)c1ccc([N+](=O)[O-])cc1	3.16µM*	-0.1%	1.41µM*	?	8.0%
Cc1ccc2nc(NC(=O)c3ccc(OCC4CCCO4)cc3)sc2c1 (stereo not drawn)	?	-1.3%	4.47µM*	4.1%	?
COc1cccc2cc(C(C)N(CCCN3CCOCC3)C(=S)Nc3ccc(C)c(C)c3)oc12 (stereo not drawn)	?	14.0%	11.2µM*	4.6%	?
c1ccc(-c2nnsc2Sc2ccccn2)cc1	12.1%	6.5%	27.9%	-1.5%	?
O=C(Cc1noc2ccccc12)NNC(=S)Nc1ccc(Cl)cc1	-16.6%	16.7%	11.2µM*	-16.9%	25.1µM*
CCOC(=O)C(=O)N(C)c1c(CC)nc2c(OCc3ccc(OC(F)F)cc3)cccn12	·	·	·	-2.7%	·
CC(C)c1ccccc1NC(=O)COC(=O)CCN1C(=O)/C(=C\C=C\c2ccccc2)SC1=S	3.98µM*	-3.8%	2.51µM*	-2.3%	?
COCC(=O)NCc1ccc2c(c1)cc(C)n2C	0.6%	11.1%	4.4%	-15.7%	2.0%
CCCC(O)(CCN1CCCCC1)c1ccc(OCC)cc1 (stereo not drawn)	-1.0%	20.1%	-5.7%	-28.1%	0.891µM*
CC(C)CC(N)c1csc(Nc2ccc(C(F)(F)F)cn2)n1 (stereo not drawn)	·	·	·	-9.6%	·
Cc1ccc2nc(N(CCCN(C)C)C(=O)c3ccc(S(=O)(=O)N4CCc5ccccc5C4)cc3)sc2c1	12.6µM*	50.1µM*	10µM*	5.2%	·
Cc1ccc(N=C2SC(C(=O)NCCc3ccccc3)CC(=O)N2C)cc1C (stereo not drawn)	2.2%	13.6%	32.2%	-8.4%	10µM*
C[C@@H]1CN([C@H](C)CO)C(=O)CCCn2nncc2CO[C@H]1CN(C)C(=O)Nc1ccc(N2CCN(C)CC2)cc1	·	·	·	-16.3%	·
C1CCCNCC1	6.3%	·	5.7%	·	22.4µM*
CCCCC[C@H](O)/C=C/[C@@H]1[C@H]2C/C(=C/CCCC(=O)O)C[C@H]2C[C@H]1O	-19.7%	36.5%	4.5%	·	11.8%
CN1c2ccsc2C(O)=C(C(=S)Nc2ccccc2)S1(=O)=O	?	56.2µM*	10µM*	21.2µM*	?
Cc1ccc2nc(-c3ccccn3)c(Nc3ccccc3C)n2c1	-7.0%[10 µM]	0.7%	14.1µM*	-13.5%	-7.6%
O=C(NC(=S)Nc1cccc(Cl)c1)c1cncc(Br)c1	·	·	·	-3.6%	·
CC[n+]1c(C)sc2cc(C)ccc21	8.2%	?	-0.8%	-17.4%	-1.0%
CCCCNC(=O)CCC(=O)Nc1ncc(-c2ccc(C)cc2)n1C	3.98µM*	14.4%	2µM*	-2.2%	-11.4%
COC(=O)C1=C(C)Nc2[nH]c(=S)[nH]c(=O)c2C1c1ccc(O)cc1 (stereo not drawn)	5.1%	6.31µM*	25.0%	-4.4%	23.8µM*
COCCCNC(=S)N/N=C/c1ccccc1O	3.55µM*	9.8%	0.562µM*	-13.2%	?
Cc1ccc(S(=O)(=O)Nc2cccc(C(=O)NCC(C)(C)N3CCOCC3)c2)cc1F	·	·	·	-0.1%	·
O=C(COC(=O)c1ccc([N+](=O)[O-])s1)NC(c1ccccc1)c1ccccc1	5.5%	-7.6%	-23.7%	-3.2%	22.4µM*
CCn1c(O)c(C=Nc2ccccc2)n(-c2ccccc2)c1=S	?	79.4µM*	?	?	?
